Test results reported in PubChem BioAssay AID925 (National Center for Advancing Translational Sciences (NCATS), 2007).
Values joined by “and” are separate entries in the source; they are usually repeats but may differ in a detail not shown here. Equal values may be shown once. Among all 65,000 compounds or so, about 40 (0.06%) were called active. The call rests on the fitted dose curve; in most records, active means well fitted activation curve with a large enough effect; inconclusive means small, poorly fitted or top-dose-only effect; inactive means flat fitted curve, though single readings scatter. Only a selection was taken, and actives are over-represented in it overall.

Assay: qHTS Assay for Modulators of Hemoglobin Beta Chain Splicing; further: 0% is about no effect
Conditions: HBB splicing reporter cell assay, EGFP reporter with mutant IVS2-654 intron; Potency: activation; series mostly up to 46.1 µM
Excerpt: NIH Chemical Genomics Center [NCGC]
NIH Molecular Libraries Screening Centers Network [MLSCN]
PI Name: Dr. Ryszard Kole
Modulation of Alternative Splicing as Therapy
Abnormal splicing is associated with a number of diseases, including cancer and genetic diseases such as cystic fibrosis, muscular dystrophy and beta-thalassemia. Alteration of disease associated splicing patterns provides a promising target for treatment. […] Mutations in the second intron of the beta-globin gene at positions are clinically relevant and cause mis-splicing which results in an out of frame gene product.
EGFP-654 and 705 HeLa Cells as screen system.
HeLa cell lines were stably transfected with a construct in which the EGFP (enhanced green fluorescent protein) cDNA was interrupted by the second intron of the beta-globin gene (IVS2-654). The ISV2 intron contains mutations which cause mis-splicing of EGFP and premature termination of EGFP which results in a nonfluorescent protein product. […] Expression of the transgene was driven by the CMV promoter. We concluded that a low molecular weight compound, which restored correct splicing of intron 2 would also generate functional EGFP protein, resulting in a fluorescent signal. Thus, the HeLa cells that express the EGFP-654 construct can be used for high throughput screening of a chemical library.
NCGC Assay Protocol Summary:
High Throughput Screening. Freshly thawed HeLa EGFP-654 cells were seeded in 5 ul of optimem media (Invitrogen) containing 2 % fetal calf serum (Hyclone) and 1x penicillin/streptomycin (Invitrogen) at a concentration of 500 cells per well in 1536-well plates. Cells were incubated overnight at 37C in 5% CO2. The next day, cells were treated with DMSO, 500 nM antisense ISV2 654 PNA control oligo, or library compound and allowed to grow at 37C in 5% CO2 for 2 days. The PNA oligo blocked the mutation site in the intron and allowed proper (wild type) splicing to occur, resulting in full length EGFP expression and also allowed for optimization of the assay parameters. Plates were read in the Acumen Explorer (TTP Labtech) using 488 nm laser excitation and 500-520 nm emission PMT filter in a 1 x […] capture mode. Fluorescnet Fluorescent objects ranging in size from […] were measured and the total peak GFP intensity for each well was used for data analysis.
Keywords: Thalassemia, beta-thalassemia, beta-globin, EGFP, ISV2 654, ISV2 705, SSO, PNA, antisense, splicing, MLSMR, MLSCN, NIH Roadmap, qHTS, NCGC

activation, inactive:
O=C(Cl)c1ccccc1[N+](=O)[O-]
CC(=O)N1CCC2(CC1)CCN(c1ccncc1)CC2
CC(C)c1ccc2c([Si](C)(C)C)c3c(nc2c1)-c1cccc(=O)n1C3
c1ccc2c(c1)-c1ccccc1C2N1CC2CCC(CC2)C1 3.26% [at 9.22 µM, normalised to 500 nM splice-correcting PNA]
CCCNC(=O)OC[C@@H]1O[C@H](c2ccccc2)C=C[C@@H]1Oc1ccc(OC)cc1 -1.16% [at 9.22 µM, normalised to 500 nM splice-correcting PNA]
CCNC(=S)NCC
CS(=O)(=O)N1CCC[C@@]2(CCN(c3ccncc3)C2)C1
CCCn1c(C)nc2c(NCCCCN(CC)CC)nc(C)nc21
COc1ccccc1CNc1ncnc2ccc(-c3ccc4c(c3)OCO4)cc12
C=CC(=O)OCCOCCOCCOCCOC(=O)C=C
CC(=O)OCC(COC(C)=O)OC(C)=O
COc1ccccc1-c1cc(NCc2cccs2)ncn1
Brc1cc(Br)c(Oc2cc(Br)c(Br)cc2Br)cc1Br
CC(C)=CCC/C(C)=C/CO/N=C1/C[C@@H](O)[C@@H](O)[C@@H]2[C@@H]3C(=O)N(C(C)(C)C)C(=O)[C@H]3CC[C@H]12 -1.71% [at 9.22 µM, normalised to 500 nM splice-correcting PNA]
NC1(C(=O)OCc2ccccc2)CCCC1 1.82% [at 9.22 µM, normalised to 500 nM splice-correcting PNA]
CN1[C@H]2CC(OC(=O)[C@@H](CO)c3ccccc3)C[C@H]1[C@H]1O[C@H]12 (stereo partly drawn)
C/C(CCN1CCc2nc(-c3ccccc3)c(-c3ccccc3)cc2C1)=N\O[C@@H](C)c1cn([C@@H]2COC[C@@H]2O)nn1 -1.08% [at 9.22 µM, normalised to 500 nM splice-correcting PNA]
COc1ccc(CNc2ncnc3ccc(-c4cccnc4)cc23)c(OC)c1
OCCN1CCN(CC/C=C2\c3ccccc3Sc3ccc(C(F)(F)F)cc32)CC1
O=C(O)/C(=C/c1c(C(=O)O)[nH]c2cc(Cl)cc(Cl)c12)c1ccccc1
Oc1ccc(O)c2c(O)cccc12
COc1ccc(OC)c([C@H](O)CNC(=O)CN)c1
FC(F)(F)c1ccccc1-c1nc(-n2ccnc2)c2ccccc2n1
O=c1c(-c2ccc(F)c(F)c2)nc2cncnc2n1-c1ccccc1
CC(C)CC1(C(=O)NCc2ccccn2)C=CCN1C(=O)c1ccccc1 (stereo not drawn)
O=S(=O)(O)c1ccc(O)c2ncccc12.O=S(=O)(O)c1ccc(O)c2ncccc12.[Zn] 0.245% [at 9.22 µM, normalised to 500 nM splice-correcting PNA]
O=C(O)[C@H](CCc1ccccn1)c1ccccc1 1.34% [at 9.22 µM, normalised to 500 nM splice-correcting PNA]
O=C(O)[C@@H]1[C@@H](C(=O)O)[C@]23C[C@@]2(C(=O)O)[C@]2(C(=O)O)CCC3=C3CCCC312 0.251% [at 9.22 µM, normalised to 500 nM splice-correcting PNA]
CN(C)C(=O)c1ccc(-c2cncnc2Nc2ccccc2)cc1
O=C(c1ccco1)N1CCC[C@@]2(CCN(c3ccccc3)C2)C1
CCON=C1C(C)(C)C(C)(C)C(C)(C)C1(C)C 1.16% [at 9.22 µM, normalised to 500 nM splice-correcting PNA]
COCCn1c(=O)c(-c2ccccc2)nc2cnc(N3CCOCC3)nc21
COc1ccc(/C=C/NC(=O)Cc2ccc(OC)c(OC)c2)cc1 1.47% [at 9.22 µM, normalised to 500 nM splice-correcting PNA] and 0.37% [at 9.22 µM, normalised to 500 nM splice-correcting PNA]
Cc1noc(C)c1-c1nc(Nc2ccccc2)c2ccccc2n1
CCN(CC)CCCCn1c(-c2ccccc2)nc2c(N3CCOCC3)nc(C)nc21
CCOc1ccc(N=NS(=O)(=O)O)cc1 3.52% [at 9.22 µM, normalised to 500 nM splice-correcting PNA]
C=CC(=C)CCC=C(C)C
CCC[C@@H]1C[C@@]1(CCC)C(NS(=O)(=O)c1cccc2cccnc12)c1ccc(Cl)cc1 (stereo partly drawn)
COc1ccc2[nH]cc(CCNc3nc(-c4cccc(NS(C)(=O)=O)c4)nc4ccccc34)c2c1
COC(=O)[C@@]1(Cc2ccc(F)cc2)[C@H]2c3cc(C(=O)N4CCCC4)n(C[C@H](O)CO)c3C[C@H]2CN1C(=O)c1ccccc1
CCn1ccnc1C[C@@H]1COc2ccccc2O1
Cc1c(O)c(Br)c(C)c(O)c1Br (tested in a mixture with another compound) 3.36% [at 9.22 µM, normalised to 500 nM splice-correcting PNA]
CNC(=O)C1(C)C=CC2(CCCCC2)N1C(C)=O (stereo not drawn)
O=C(Cl)c1ccc([N+](=O)[O-])cc1
Cc1cccc(Br)c1
CC/C=C/C/C=C/C/C=C/CCCCCCCC(=O)OCC
COC(=O)C1(C)C=CC2(CCCCC2)N1C(C)=O (stereo not drawn)
O=C1C[C@@H](O)[C@@H](O)[C@H]2[C@@H]3C(=O)N(Cc4ccc5c(c4)OCO5)C(=O)[C@@H]3CC[C@H]12 3.01% [at 9.22 µM, normalised to 500 nM splice-correcting PNA] and 2.86% [at 9.22 µM, normalised to 500 nM splice-correcting PNA]
